# Compound activity deposited in PubChem BioAssay by National Center for Advancing Translational Sciences (NCATS).
# ELG1 DNA repair = qHTS screen for small molecules that inhibit ELG1-dependent DNA repair in human embryonic kidney (HEK293T) cells expressing luciferase-tagged ELG1; Potency, µM (top dose mostly 46.1 µM), inactives show at the top dose activity change, negative = inhibition, usual class: inhibitors; HEK293T ELG1-luciferase reporter, luminescence, 16 h; DNA damage induced by 5-fluorouridine; AID 504467, 2011; 2.3% of 330,000 active; also: % is scaled to controls: 0 for no effect and ±100 for the full control effect; nearly all actives have a fitted effect of over 55% in size
#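 HEK293T cells expressing luciferase-tagged ELG1 (2,000/well) received 5-Fluorouridine plus compound or DMSO for 16 hr at 37 °C. Luciferase was read by ONE-Glo luminescence after 30 min at room temperature.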
# Rab9 promoter act = qHTS Assay for Rab9 Promoter Activators. Huh7 Rab9 promoter-luciferase reporter, luminescence, 24 h. Potency, µM (doses to about 9.22 µM), for the others: top-dose activation, negative = inhibition, hits mostly activators. 2.8% of 320,000 active; also: % of control where 0% means no effect; nearly all actives have a fitted effect of over 60% in size
#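 Measured in stably transfected Huh7 cells bearing a Rab9 promoter–luciferase construct: 24 h compound treatment at 37 °C, followed by luminescence detection.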
# NPC1 prom act = qHTS Assay for NPC1 Promoter Activators | Huh7 NPC1 promoter luciferase reporter, 24 h | 2.4% of 320,000 active | Potency, µM (doses to about 9.22 µM), without a hit: at the top dose activation, usual class: activators; also: % of control where 0% means no effect; nearly all actives have a fitted effect of over 60% in size
#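 Compounds in DMSO were transferred onto Huh7 NPC1-luciferase reporter cells pre-incubated 2 h; after 24 h at 37 °C, Amplite reagent was dispensed and luminescence recorded 10 min later.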
# ELG1 genotox = qHTS screen for small molecules that induce genotoxicity in human embryonic kidney (HEK293T) cells expressing luciferase-tagged ELG1. HEK293T ELG1-luciferase reporter, luminescence, 16 h. Potency, µM (titrated, usually from 46 µM), without a hit: at the highest dose activity change, positive = activation, usual class: activators. 1.3% of 330,000 active. AID 504466, 2011; also: % of control where 0% means no effect; nearly all actives have a fitted effect of over 60% in size
#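 16 hr compound incubation (37 °C, 5% CO2) of HEK293T cells carrying luciferase-tagged ELG1; luciferase then measured by ONE-Glo luminescence after 30 min at RT.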
# SMN2 splice up = qHTS Assay for Enhancers of SMN2 Splice Variant Expression; HEK293 SMN2-luciferase splicing reporter, luminescence, 30-36 h; Potency, µM (highest dose often 46.1 µM), for the others: at the top dose activity change, positive = activation, hits mostly activators; 2.8% of 210,000 active; also: % of control where 0% means no effect; nearly all actives have a fitted effect of over 55% in size
#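 HEK293 cells carry an SMN2 minigene-luciferase reporter in which exon 7 inclusion puts luciferase in frame. Cells were seeded at 2000 cells/well, attached for 10-12 hours, then exposed to compounds for 30-36 hours at 37C before ONE-Glo luminescence.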
# FLuc counter = qHTS profiling assay for firefly luciferase inhibitor/activator using purifed enzyme and Km concentrations of substrates (counterscreen for miR-21 project); Luciferin 4-monooxygenase (Photinus pyralis), P08659; purified FLuc, Km substrates, luminescence inhibition; Potency, µM (series often up to 57.5 µM), inactives show at the highest dose activity change, negative = inhibition, hits mostly inhibitors; 6.9% of 360,000 active;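 also: plate controls were vehicle for no effect and reference inhibitor for full effect; nearly all actives have a fitted effect of over 55% in size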
# Target sequence (P08659 whole entry, looked up): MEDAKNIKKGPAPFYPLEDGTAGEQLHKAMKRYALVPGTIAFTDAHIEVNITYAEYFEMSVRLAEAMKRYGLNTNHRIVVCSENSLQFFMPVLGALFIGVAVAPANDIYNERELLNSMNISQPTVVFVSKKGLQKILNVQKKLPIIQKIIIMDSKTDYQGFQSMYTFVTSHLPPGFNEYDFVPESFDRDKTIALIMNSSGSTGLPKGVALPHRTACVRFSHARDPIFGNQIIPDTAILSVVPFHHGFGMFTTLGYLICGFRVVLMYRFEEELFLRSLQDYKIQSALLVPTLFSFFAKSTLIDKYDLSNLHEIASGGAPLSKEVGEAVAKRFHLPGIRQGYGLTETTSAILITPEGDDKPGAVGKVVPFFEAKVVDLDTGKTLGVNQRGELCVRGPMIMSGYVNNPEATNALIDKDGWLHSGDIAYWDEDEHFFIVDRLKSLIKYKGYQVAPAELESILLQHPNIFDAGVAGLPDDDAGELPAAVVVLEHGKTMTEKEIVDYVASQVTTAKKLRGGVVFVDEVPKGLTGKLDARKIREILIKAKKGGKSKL
#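 Biochemical qHTS of compounds, final roughly 60 µM downward over six points, against 10 nM purified firefly luciferase using Km concentrations of substrates (10 uM D-luciferin, 10 uM ATP) in Tris acetate pH 7.5 buffer; luminescence output.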
# The depositor's hits bear a star; ? = inconclusive; · = no result shown; [ ] = remark or other dose. Rows were chosen to be rich in hits. Some 9.4% of all compounds tested hit in one or more screens of this group. Calls follow the shape of the dose curve; as a rule, active = well fitted curve in the direction sought with a large enough effect; inconclusive = small, poorly fitted or top-dose-only effect, or another doubt; inactive = no such curve, though single readings can be large; an effect the other way counts as inactive or inconclusive. Potency is read from the fitted curve at half-maximal effect.
SMILES,ELG1 DNA repair,Rab9 promoter act,NPC1 prom act,ELG1 genotox,SMN2 splice up,FLuc counter
COCCCNC(=O)c1ccc(Cn2c(=O)c3cccn3c3cccnc32)cc1,·,·,·,·,·,5%
O=C(Nc1ccc2c(c1)OCO2)c1cc(-c2ccccc2Cl)on1,?,1.6µM*,2.5µM*,9.2µM*,·,5.4µM*
COc1ccccc1NC(=O)Cn1cc(S(=O)(=O)Cc2ccccc2)c2ccccc21,·,·,·,·,·,-3%
O=C(NCc1cccnc1)c1cc(Sc2ccc(F)cc2F)nc2ccccc12,21µM*,-12%,-12%,-8%,-71%,0%
O=C(CNc1cc(S(=O)(=O)N2CCOCC2)ccc1NCC1CCCO1)Nc1cccc(F)c1 (configuration not stated),?,6%,-1%,2%,·,2%
O=C(CCOc1ccccc1)Nc1ccccc1[N+](=O)[O-],?,15%,12%,13%,19%,-11%
CCOc1cc(/C=C2\COc3ccccc3C2=O)ccc1OCC(=O)N(C)C,?,-7%,2%,-24%,·,-18%
COc1ccc(/C(C)=N/Nc2ccc(C(=O)O)cc2)c(OC)c1,?,1.8µM*,?,?,16µM*,7.6µM*
CN(C1CCCCC1)S(=O)(=O)c1ccc2c(c1)c(=O)c(C(=O)N1CCN(c3ccccc3)CC1)cn2C,·,·,·,·,4%,-2%
O=C(c1csnn1)N1CCC2(CC1)CCN(c1ccncc1)CC2,·,·,·,·,-16%,·
CC(C)c1ccc(NC(=O)C2CC2c2ccccc2)cc1 (configuration not stated),-1%,2%,-4%,2%,·,-24%
Cc1nc2ccccn2c1C(=O)Nc1ccc2c(c1)OCCO2,?,?,?,?,7.1µM*,12µM*
CSc1ccc(CCNC(=O)c2ccc3c(c2)nc2n3CCCCC2)cc1,·,·,·,·,·,24µM*
CN(C)c1ccc(/C=C/c2noc(-c3ccccc3O)n2)cc1,·,·,·,·,-24%,0.67µM*
Nc1ncc(S(=O)(=O)NCc2cccc(Cl)c2)cn1,·,·,·,·,·,0%
CC(=O)Nc1ccc(C(=O)Nc2cccc(S(=O)(=O)N(C)c3ccccc3)c2)cc1,?,-3%,-3%,-2%,·,-16%
Cn1cccc1-c1cc2n(n1)CCC(=O)N2CCCC(=O)NCc1cccc(Cl)c1,·,·,·,·,·,6%
CCOc1ccc(N(C)C(=O)C2CCN(S(=O)(=O)c3ccc4c(c3)CCCN4C(C)=O)CC2)cc1,·,·,·,·,·,-5%
C/C(=N\OCc1ccc(C#N)cc1)c1ccccc1,?,3.2µM*,?,18µM*,16µM*,11µM*
Cc1scc(C(=O)N/N=C/c2ccc(Cl)s2)c1C,?,2.2µM*,3.5µM*,?,18µM*,3µM*
CCC[C@H](Sc1nc(N)nc2nc[nH]c12)C(=O)O,·,·,·,·,-4%[9.22 µM],·
CCn1c(C(=O)Nc2cc(C)cc(C)c2)cc2sc(Cl)cc21,·,·,·,·,1%,-20%
NC(=O)C/C=C\CC(N)=O,·,·,·,·,-13%[9.22 µM],·
CNC(=O)C1CCC(Cn2c(=O)c3sccc3n(CC(=O)N3CCCC(C)C3)c2=O)CC1 (configuration not stated),·,·,·,·,·,0%
COc1ccc(CNC(=O)COC(=O)CCCOc2ccc(Cl)cc2Cl)cc1OC,?,-3%,1%,-2%,2%,17µM*
SMILES,ELG1 DNA repair,Rab9 promoter act,NPC1 prom act,ELG1 genotox,SMN2 splice up,FLuc counter
Cc1cccc(S(=O)(=O)Nc2cccc3c2C(=O)c2ccccc2-3)c1,0%,-1%,0%,-13%,-68%,1%
O=C(CSc1nnc(-c2ccc(F)cc2)o1)c1ccc2c(c1)OCCO2,6%,-1%,0%,2%,3%,-15%[2.3 µM]
COc1ccc2c(c1)CC(C(=O)NCCN1CCN(c3cccc(Cl)c3)CC1)CO2 (configuration not stated),·,·,·,·,·,1%
COC(=O)c1ccc(-c2ccc(/C=N/NC(=O)CC3(C)OCCCO3)o2)cc1,?,?,?,9%,11µM*,?
CC(=O)N/N=C\c1cccc(OC/C=C/c2ccccc2)c1,?,0.45µM*,0.4µM*,?,·,11µM*
O=C(Cc1cc(=O)[nH][nH]1)N/N=C/C(Cl)=C/c1ccccc1,2%,1%,3%,0%,?,24µM*
O=C(CSCc1ccc(Cl)cc1)c1ccco1,?,8%,12%,11%,-4%,15µM*
O=C1C2C3C=CC(C3)C2C(=O)N1/N=C/c1cn(Cc2ccccc2)c2ccccc12 (configuration not stated),28%,6%,5%,11%,-5%,?
COc1cc(COC(=O)Oc2ccc(CNC(C)=O)cc2OC)c([N+](=O)[O-])cc1OC,10%,-5%,-3%,4%,·,-4%
COc1ccc(C(=O)c2oc3ccc(OC)cc3c2N)cc1,?,2.8µM*,2.8µM*,13µM*,14µM*,7.6µM*
CCOc1ccc(-n2nnnc2-c2nc3ccccc3s2)cc1,?,2.5µM*,?,18µM*,-55%,2.1µM*
Cc1nn2c(N3CCN(C)CC3)c3c(nc2c1-c1ccccc1)CCCC3,-1%,-4%,-4%,1%,·,2%
COc1cccc(C(=O)Nc2nc3c(s2)CN(C)CC3)c1,?,?,?,18%,11%,19µM*
Cc1ccc(COc2ccc(-c3nnco3)cc2)cc1,?,3.5µM*,2.2µM*,?,·,9.5µM*
CN(C)c1ccc(-c2nc3cc(N)ccc3o2)cc1,?,0.32µM*,0.32µM*,0.52µM*,·,0.19µM*
C/C(=N\NC(=O)Cn1ccc(C(F)(F)F)n1)c1ccc2c(c1)OCO2,-1%,11%,-2%,-3%,-7%,-7%
NNc1nncc2ccccc12,·,2.3µM*,2.6µM*,·,13µM*,·
COc1ccccc1CNC(=O)c1oc2ccc3c(c2c1C)C(=O)CC(C)(C)O3,·,·,·,·,13%,5.4µM*
O=C(Oc1ccc2c3c(c(=O)oc2c1)CCC3)c1ccco1,17%,0%,1%,8%,13%,13µM*
Cc1ccc(C)c(S(=O)(=O)/N=C2\C=C(NS(=O)(=O)c3ccccc3)C(=O)c3ccccc32)c1,23µM*,1%,2%,-23%,·,?
c1ccc(OCc2nnc(-c3ccccc3)o2)cc1,?,4µM*,?,?,13µM*,17µM*
